Here are results for 16 compounds from PubChem BioAssay (NCI).

Compounds without any hit were thinned out: in the full panel of roughly 83,000, 20% have a hit.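 For each line, cells grew in 96-well plates with the test compound present at a single concentration for 48 hours.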 Values without a mark were called inactive. Activity calls are given as the source filed them. How the source made its calls: active means growth percent below 10; inactive means the rest.

Test systems include SR leukemia; RPMI-8226 leukemia; OVCAR-8 ovarian; OVCAR-5 ovarian; OVCAR-4 ovarian; SK-OV-3 ovarian; IGROV1 ovarian; OVCAR-3 ovarian; NCI/ADR-RES ovarian; HS 578T breast.
Test in all cases: NCI-60 one-dose screen, 48 h (100 = growth as untreated, 0 = no growth, -100 = all killed)
What all share (settings): 10 µM unless noted

Consider `COc1ccc(C2CCCCC2=O)cc1` (centres undefined), for which the growth was 103% in the assay with SR leukemia; 107% in the assay with RPMI-8226 leukemia; 103% in the assay on OVCAR-8 ovarian; 96.9% with OVCAR-5 ovarian; 103% in the assay with OVCAR-4 ovarian; 103% with SK-OV-3 ovarian. Also, the growth in the assay on IGROV1 ovarian is 118%; in the assay on OVCAR-3 ovarian, 121%; in the assay on NCI/ADR-RES ovarian, 108%.

`N#C/C(=C\NC(=S)N=Nc1c(O)[nH]c2ccccc12)c1nc2ccccc2s1`: the growth is 77.3% with SR leukemia; 97% in the assay on RPMI-8226 leukemia; 96% in the assay with OVCAR-8 ovarian; 105% in the assay on OVCAR-5 ovarian; 93.7% in the assay on OVCAR-4 ovarian; 92.8% in the assay on SK-OV-3 ovarian. Further, the growth with IGROV1 ovarian is 85.4%; in the assay with OVCAR-3 ovarian, 103%; in the assay on HS 578T breast, 94.6%; with NCI/ADR-RES ovarian, 103%.

Turning to `Cc1[nH]nc(C(N)=O)c1[N+](=O)[O-]`, the growth is 84.7% in the assay on SR leukemia; 96.3% in the assay on RPMI-8226 leukemia; 108% in the assay with OVCAR-8 ovarian; 104% with OVCAR-5 ovarian; 122% with OVCAR-4 ovarian; 101% in the assay with SK-OV-3 ovarian. The growth is 115% with IGROV1 ovarian, 101% with OVCAR-3 ovarian, 87.7% in the assay on HS 578T breast and 102% in the assay with NCI/ADR-RES ovarian.

On to `CC(C)OCC(CCl)OC(=O)Nc1ccccc1` (centres undefined), for which the growth was 117% in the assay on SR leukemia; 109% with RPMI-8226 leukemia; 97.9% with OVCAR-8 ovarian; 104% in the assay with OVCAR-5 ovarian; 101% with OVCAR-4 ovarian; 97.6% in the assay with SK-OV-3 ovarian. In addition, the growth in the assay on IGROV1 ovarian is 105%; with OVCAR-3 ovarian, 101%; with HS 578T breast it was 114%; in the assay with NCI/ADR-RES ovarian it was 107%.

Regarding `N#CCCN1C(=O)CCC1C(=O)O` (centres undefined), the growth is 92.9% with SR leukemia; 95.2% with RPMI-8226 leukemia; 98.1% with OVCAR-8 ovarian; 105% in the assay on OVCAR-5 ovarian; 114% in the assay with OVCAR-4 ovarian; 145% in the assay on SK-OV-3 ovarian. Further, the growth is 107% in the assay on IGROV1 ovarian, 115% in the assay on OVCAR-3 ovarian and 119% in the assay with NCI/ADR-RES ovarian.

As to `CCOC(C=O)OCC`, the growth is 89.9% in the assay on SR leukemia; 99.1% in the assay with RPMI-8226 leukemia; 102% in the assay with OVCAR-8 ovarian; 102% with OVCAR-5 ovarian; 114% with OVCAR-4 ovarian; 106% in the assay with SK-OV-3 ovarian. In addition, the growth in the assay with IGROV1 ovarian was 108%; in the assay with OVCAR-3 ovarian, 109%; in the assay on HS 578T breast it was 109%; in the assay with NCI/ADR-RES ovarian, 107%.

Take `CC(=O)C[n+]1ccc(C)cc1Sc1ccccc1C`: the growth with SR leukemia is 130%; in the assay on RPMI-8226 leukemia it was 98.6%; with OVCAR-8 ovarian, 88.7%; with OVCAR-5 ovarian, 90%; in the assay on OVCAR-4 ovarian, 100%; in the assay with SK-OV-3 ovarian, 108%. Further, the growth is 120% in the assay on IGROV1 ovarian, 102% with OVCAR-3 ovarian, 95.7% in the assay with HS 578T breast and 101% in the assay with NCI/ADR-RES ovarian.

For `ON1CCCC1`, the growth was 90.3% in the assay on SR leukemia; 88.2% in the assay on RPMI-8226 leukemia; 103% in the assay with OVCAR-8 ovarian; 103% in the assay on OVCAR-5 ovarian; 107% in the assay on OVCAR-4 ovarian; 102% in the assay on SK-OV-3 ovarian. In addition, the growth with IGROV1 ovarian was 108%; in the assay on OVCAR-3 ovarian, 112%; in the assay on NCI/ADR-RES ovarian, 102%.

As to `OCC1CCC(O)C(CO)N1` (centres undefined), the growth is 101% with SR leukemia; 83.7% in the assay on RPMI-8226 leukemia; 112% in the assay with OVCAR-8 ovarian; 88.4% in the assay with OVCAR-5 ovarian; 94.6% in the assay on OVCAR-4 ovarian; 118% in the assay on SK-OV-3 ovarian. Further, the growth in the assay on IGROV1 ovarian was 110%; in the assay with OVCAR-3 ovarian it was 107%; in the assay on NCI/ADR-RES ovarian, 118%.

For `COc1ccc(/C=N/NC(=O)COCC(=O)N/N=C/c2ccc(OC)cc2)cc1`, the growth in the assay on SR leukemia is 96.7%; with RPMI-8226 leukemia, 101%; in the assay with OVCAR-8 ovarian, 104%; with OVCAR-5 ovarian it was 108%; in the assay with OVCAR-4 ovarian, 90.5%; with SK-OV-3 ovarian, 108%. Also, the growth is 110% in the assay on IGROV1 ovarian, 114% with HS 578T breast and 112% with NCI/ADR-RES ovarian.

Consider `COc1ccc2c(c1)Nc1ccccc1S2`, for which the growth in the assay on SR leukemia is 118%; in the assay with RPMI-8226 leukemia, 95.4%; in the assay with OVCAR-8 ovarian it was 102%; in the assay with OVCAR-5 ovarian, 106%; in the assay with OVCAR-4 ovarian, 91.4%; with SK-OV-3 ovarian it was 111%. Moreover, the growth in the assay with IGROV1 ovarian was 103%; in the assay on OVCAR-3 ovarian, 113%; in the assay with NCI/ADR-RES ovarian, 111%.

As to `Nc1cc2c(cc1Cl)C(=O)c1ccccc1C2=O`, the growth in the assay on SR leukemia was 59.8%; with RPMI-8226 leukemia, 51.1%; in the assay with OVCAR-8 ovarian, 21.7%; in the assay with OVCAR-5 ovarian it was 58.5%; with OVCAR-4 ovarian, 9.39% (active); with SK-OV-3 ovarian, 39.1%. The growth with IGROV1 ovarian was 35.5%; in the assay on OVCAR-3 ovarian it was 62.3%; in the assay on NCI/ADR-RES ovarian it was 24.1%.

On to `CN1CCN(C(=S)S)CC1`, for which the growth is 104% with SR leukemia; 102% with RPMI-8226 leukemia; 109% with OVCAR-8 ovarian; 106% with OVCAR-5 ovarian; 127% in the assay on OVCAR-4 ovarian; 111% with SK-OV-3 ovarian. For the same compound, the growth is 74.4% with IGROV1 ovarian, 115% in the assay on OVCAR-3 ovarian and 108% in the assay on NCI/ADR-RES ovarian.

Consider `Clc1ccc(/C=C/c2ccccn2)cc1`, for which the growth is 98.2% in the assay on SR leukemia; 45.5% in the assay on RPMI-8226 leukemia; 105% in the assay with OVCAR-8 ovarian; 112% with OVCAR-5 ovarian; 62.3% in the assay with OVCAR-4 ovarian; 104% in the assay with SK-OV-3 ovarian. Besides, the figures for the growth in the assay on IGROV1 ovarian, in the assay on OVCAR-3 ovarian and in the assay with NCI/ADR-RES ovarian were 87.2%, 98.4% and 98.8%, respectively.

For the compound `Oc1cccc(CNC2CCCCC2)c1`, the growth is 102% in the assay on SR leukemia; 104% in the assay with RPMI-8226 leukemia; 110% in the assay on OVCAR-8 ovarian; 108% with OVCAR-5 ovarian; 126% in the assay with OVCAR-4 ovarian; 109% in the assay with SK-OV-3 ovarian. Further, the growth in the assay with IGROV1 ovarian is 108%; with OVCAR-3 ovarian, 119%; with NCI/ADR-RES ovarian it was 110%.

`CC(=O)NNC(=S)N/C=C/c1c(C)ccc([N+](=O)[O-])c1[N+](=O)[O-]`: the growth in the assay with SR leukemia was 92.9%; in the assay on RPMI-8226 leukemia, 103%; in the assay with OVCAR-8 ovarian, 102%; in the assay on OVCAR-5 ovarian it was 99.3%; in the assay with OVCAR-4 ovarian it was 106%; in the assay on SK-OV-3 ovarian, 105%. In addition, the growth is 109% with IGROV1 ovarian, 108% in the assay with HS 578T breast and 97.9% with NCI/ADR-RES ovarian.
